# ADAM17 inh = inhibits human ADAM17. P78536. recombinant ADAM17, EDANS/DABCYL FRET peptide cleavage. inhibition, % at 6.95 µM. 370,000 compounds, 0.83% hits;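 active means inhibition above the mean of compounds lying between control limits plus 3 SD, set per campaign, cut at about 8.5% in these data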;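 further: 0% = DMSO-only wells as the low control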
# ADAM10 inh = inhibits human ADAM10; O14672; recombinant ADAM10, EDANS/DABCYL FRET peptide cleavage, 3 h; inhibition, % at 7 µM; 370,000 compounds, 0.62% hits; AID 720582;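 active means inhibition above a per-campaign cutoff equal to the mean of compounds falling between control-based bounds plus 3 SD, cut at about 20% in these data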;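 further: 0% = DMSO wells while the 100% control is not disclosed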
# PLC-gamma1 inh = inhibitors of human phospholipase C gamma1. inhibition, % at 12.2 µM. purified PLC-gamma1, fluorogenic substrate, fluorescence. AID 720700. 370,000 compounds, 0.84% hits; in the data active means inhibition above about 9.5%
# KLK7 zymogen act = activators of human kallikrein-7 zymogen. P49862. purified proKLK7, EDANS-DABCYL substrate fluorescence; 100% is mature enzyme control, 0% vehicle. activation, % at 7 µM. 370,000 compounds, 0.9% hits;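 active means activation above the mean of all tested compounds plus 3 SD, computed per campaign excluding outliers beyond control limits, cut at about 13% in these data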
# HGIII-sPLA2 inh = Inhibits HGIII-sPLA2 liposome hydrolysis, primary screen; Q9NZ20; QFRET BODIPY PC-A2 liposome hydrolysis, fluorescence; inhibition, % at 12.2 µM; 370,000 compounds, 0.56% hits; AID 743126;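 active means inhibition above mean plus 3 SD of compounds lying within the high and low control bounds, cut at about 19% in these data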;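 further: 0% = median of test compound wells and 100% = no enzyme DMSO wells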
# PLC-beta3 inh = inhibitors of human phospholipase C beta3. AID 720704. Purified PLC-beta3, fluorogenic substrate, fluorescence. 370,000 compounds, 0.18% hits. inhibition, % at 12.2 µM; in the data active means inhibition above about 11%;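 further: 0% = median of compound wells on plate and 100% = full blocker control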
# Target sequence (Q01970 whole entry, looked up): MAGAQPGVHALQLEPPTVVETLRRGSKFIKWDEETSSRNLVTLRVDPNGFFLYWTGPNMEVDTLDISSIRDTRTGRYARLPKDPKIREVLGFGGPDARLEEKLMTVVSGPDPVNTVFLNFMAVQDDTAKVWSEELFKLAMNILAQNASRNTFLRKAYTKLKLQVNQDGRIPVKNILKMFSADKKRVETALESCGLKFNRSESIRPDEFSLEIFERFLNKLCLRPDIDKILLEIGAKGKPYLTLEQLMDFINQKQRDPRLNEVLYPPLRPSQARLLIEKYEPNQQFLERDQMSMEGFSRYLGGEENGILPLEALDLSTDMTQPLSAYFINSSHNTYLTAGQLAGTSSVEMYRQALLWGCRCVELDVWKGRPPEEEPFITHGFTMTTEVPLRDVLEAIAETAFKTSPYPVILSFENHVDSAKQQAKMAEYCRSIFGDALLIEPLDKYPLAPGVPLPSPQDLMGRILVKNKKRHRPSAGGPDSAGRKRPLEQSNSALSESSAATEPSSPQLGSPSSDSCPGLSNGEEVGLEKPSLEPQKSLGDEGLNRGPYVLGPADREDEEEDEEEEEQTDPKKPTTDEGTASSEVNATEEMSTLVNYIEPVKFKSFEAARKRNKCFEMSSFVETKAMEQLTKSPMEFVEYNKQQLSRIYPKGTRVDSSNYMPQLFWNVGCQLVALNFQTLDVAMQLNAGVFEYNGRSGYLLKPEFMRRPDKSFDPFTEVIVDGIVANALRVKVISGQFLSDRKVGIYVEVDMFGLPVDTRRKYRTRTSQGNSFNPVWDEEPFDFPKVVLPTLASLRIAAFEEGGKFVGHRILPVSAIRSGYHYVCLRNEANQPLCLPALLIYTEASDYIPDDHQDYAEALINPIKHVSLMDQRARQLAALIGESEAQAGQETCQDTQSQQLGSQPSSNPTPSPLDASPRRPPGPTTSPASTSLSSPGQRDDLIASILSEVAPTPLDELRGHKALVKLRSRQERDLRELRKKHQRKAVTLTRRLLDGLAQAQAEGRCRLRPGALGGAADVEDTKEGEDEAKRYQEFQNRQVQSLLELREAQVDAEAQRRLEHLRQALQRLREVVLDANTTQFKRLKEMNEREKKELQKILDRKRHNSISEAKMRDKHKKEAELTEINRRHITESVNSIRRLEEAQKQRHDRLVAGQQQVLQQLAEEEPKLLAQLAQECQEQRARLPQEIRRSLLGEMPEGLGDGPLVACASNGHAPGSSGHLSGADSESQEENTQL
# proKLK7 act conf = confirmation of human kallikrein-7 zymogen activators. AID 686949. shares compounds with KLK7 zymogen act. 3,200 compounds, 68% hits. activation, % at 7 µM. purified proKLK7, EDANS-DABCYL substrate fluorescence; scaled: vehicle 0, mature enzyme 100;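 active means activation, as change over the incubation, above the mean of all tested compounds plus 3 SD, cut at about 13% in these data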
# EDANS-DABCYL int = fluorescence interference counter-screen for KLK7 activators. AID 686952. activation, % at 7 µM. shares compounds with KLK7 zymogen act. 3,200 compounds, 80% hits. EDANS-DABCYL substrate fluorescence interference, no enzyme, 4 h; solvent 0%, active enzyme control 100%;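 active means activation above the all-compound mean plus 3 SD, ignoring values outside control-based bounds, cut at about 4.8% in these data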;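 further: value is the 4 h activation minus the activation read at time zero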
# EDANS interf = counter-screen for kallikrein-7 activators: EDANS-DABCYL interference, dose response. shares compounds with KLK7 zymogen act. EDANS-DABCYL peptide fluorescence interference, no enzyme. AID 720493. 250 compounds, 20% hits. EC50, µM;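 active means compounds that raise the fluorescence signal in this interference counterscreen, with EC50 at or below 10 µM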;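 further: intact quenched peptide substrate alone read at 355 nm excitation and 520 nm emission; signal is fluorescence gain from T0 to T4 after four hours at room temperature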
# The depositor's hits bear a star; i = inactive; . = not tested or not shown. Sampled rows, rich in hits. Any-hit rate of the full collection: about 3.4%.
SMILES,ADAM17 inh,ADAM10 inh,PLC-gamma1 inh,KLK7 zymogen act,HGIII-sPLA2 inh,PLC-beta3 inh,proKLK7 act conf,EDANS-DABCYL int,others
CCOC(=O)N(C)[C@H]1C[C@H]2c3[nH]c4c(-c5ccc6c(c5)OCO6)cccc4c3CCN2C(=O)[C@H]1[C@H](C)O,-2,-6,-16,1,-42,-19,.,.,
COc1ccc(NS(=O)(=O)c2cc(NC(=O)c3cnc(C)cn3)ccc2N2CCCC2)cc1,6,1,-1,-1,6,-3,.,.,
COc1ccc(OC)c(/C=N/NC(=O)c2ccncc2)c1,-6,-15,-10,41*,8,-21,41*,39*,
CC(C)(CC(=O)O)CC(=O)Nc1ccc2c(c1)ncn2CCc1ccccc1,-3,-1,2,0,-1,-4,.,.,
Cc1cc2nc(-c3ccc[nH]c3=O)n(Cc3ccc(F)cc3)c2cc1C,i,i,i,22*,-7,i,-1,0,
CC(C)NC(=O)N(C)C[C@H]1Oc2ccc(NC(=O)Nc3ccc(C(F)(F)F)cc3)cc2C(=O)N([C@H](C)CO)C[C@@H]1C,1,-1,0,0,-18,-2,.,.,
Cc1cc(/C=C(\C#N)C(=O)Nc2ccccc2F)c(C)[nH]1,-28,-72,-70,32*,4,-118,6,6.9*,
COC(=O)c1ccc(N)c2c(N)ccc(C(=O)OC)c12,-164,i,i,8,-11,i,.,.,
O=C(Cc1cc(=O)oc2cc(O)ccc12)NC(Cc1ccc(Cl)cc1)C(=O)O (stereo not drawn),i,i,i,46*,-4,i,65*,68*,
CCOc1ccc2c(c1)sc1nc(C(=O)OC)cc(=O)n12,-1,-12,-186,17*,5,-232,15*,16*,
Cc1ccc(S(=O)(=O)Nc2ccc(N3CCCCC3)cc2)cc1,0,0,-1,-1,-9,-4,.,.,
CN(C)CCNC(=O)c1cc2c(s1)-c1ccccc1OC2,i,i,i,68*,-4,i,72*,68*,
Cc1ccc(C)n1-c1nccc(-c2ccco2)n1,i,i,i,81*,1,i,113*,127*,
CCOc1ccc(CCNC(=O)COC(=O)COc2ccc(C(=O)CC)cc2)cc1OCC,-4,-2,-2,-7,7,-5,.,.,
COc1ccc(C2=NS(=O)(=O)N(C)C(C(=O)Nc3ccc4c(c3)OCO4)=C2)cc1,4,-3,2,0,-5,1,.,.,
COCCNC(=O)c1cc2c(=O)n3cccc(C)c3nc2n(Cc2ccncc2)c1=N,i,i,-489,141*,5,i,44*,54*,
Cc1coc2c1c(C)cc1oc(=O)c(CC(=O)N[C@H](C(=O)O)C(C)C)c(C)c12,-264,i,i,23*,3,i,29*,37*,
CC(=O)NC12CC3CC(C1)CC(C(=O)N1CCN(S(=O)(=O)c4cccc([N+](=O)[O-])c4)CC1)(C3)C2,-1,-16,2,0,3,-2,.,.,
NS(=O)(=O)c1ccc(CCNC(=O)Cc2ccc(S(=O)(=O)N3CCOCC3)s2)cc1,-5,-4,-14,0,0,-18,.,.,
CC(C)N(C(=O)[C@H]1CC(CC(=O)NCc2ccco2)C(=O)N2CCc3c([nH]c4ccccc34)[C@]12C)C(C)C (stereo partly drawn),-2,-4,0,1,-12,3,.,.,
O=C(CN1CCOCC1)Nc1ccc(N2CCN(c3ccccc3)CC2)c(F)c1,-1,-5,1,0,5,-1,.,.,
O=C(c1cc2c(s1)-c1ccccc1OC2)N1CCCC1,i,i,i,74*,-4,i,62*,69*,
Cc1c(C)c2c(OCC(=O)NC3CC3)cc3c(c2oc1=O)CCC(C)(C)O3,i,i,-460,-9,3,i,.,.,
CCC1CN(C)C2Cc3c([nH]c4ccccc34)C(=O)CC1C2C(=O)OC (stereo not drawn),-59,-242,-220,13*,13,-293,7,8.1*,
O=C(NCc1cn(-c2ccccc2)nc1-c1ccccc1)c1cc([N+](=O)[O-])cc([N+](=O)[O-])c1,-2,9,1,0,0,3,.,.,
SMILES,ADAM17 inh,ADAM10 inh,PLC-gamma1 inh,KLK7 zymogen act,HGIII-sPLA2 inh,PLC-beta3 inh,proKLK7 act conf,EDANS-DABCYL int,others
CC(=O)OCC(=O)c1ccc2ccn(C(C)=O)c2c1,-122,-388,-157,18*,7,-234,32*,32*,
CC(C)CC1NC(=O)N(CC(=O)Nc2cccc(Br)c2)C1=O (stereo not drawn),3,-2,3,0,0,-4,.,.,
CC1CCCC(C)N1C(=O)c1ccccc1 (stereo not drawn),-4,-6,1,0,12,4,.,.,
O=C(CSC1CCc2ccccc21)NN=Cc1ccco1 (stereo not drawn),-1,4,-5,0,-8,-4,.,.,
CCOc1ccc2c(c1)/C(=C(\C(Cl)=C(Cl)Cl)[N+](=O)[O-])N2,-188,i,i,18*,-3,i,53*,61*,
C=CCOC(=O)C1=C(C)NC(SCC(=O)NC(=O)OCC)=C(C#N)C1c1cccnc1 (stereo not drawn),-19,-81,-56,20*,-4,-65,27*,17*,EDANS interf=4.4*
COc1ccccc1-c1coc2c(CN3C(C)CCCC3C)c(O)ccc2c1=O (stereo not drawn),-116,-321,-383,-3,12,-442,.,.,
O=C(CN1CCN(C2CCCCC2)CC1)c1ccc2cc[nH]c2c1,-67,-259,-276,22*,-3,-329,20*,20*,
Cc1nn(-c2ccccc2)c2sc(C(=O)N3CCN(Cc4ccccc4)CC3)cc12,-1,1,-1,0,-11,-10,.,.,
COc1ccc(NC(=O)c2cc(-c3ccco3)on2)cc1OC,-3,0,5,55*,5,-2,20*,4.8*,EDANS interf=i
CC[C@]12c3[nH]c4cc(-c5ccco5)ccc4c3CCN1C(=O)[C@@H](CC(=O)NCCCn1ccnc1)C[C@@H]2C(=O)N1CCN(C(=O)c2ccco2)CC1,-65,-228,-217,97*,-4,-276,131*,130*,
Cc1ccc(S(=O)(=O)c2c(N)n(CCCO)c3nc4ccccc4nc23)cc1,i,i,i,14*,-35,i,-46,-48,
C[C@H](NC(=O)c1nc[nH]c1C(=O)N[C@@H](C)C(=O)OC(C)(C)C)C(=O)OCc1ccccc1,3,10,2,0,-17,4,.,.,

# Screens deposited in PubChem by The Scripps Research Institute Molecular Screening Center.
